T cruzi growth-1: inhibitors of T. cruzi proliferation. T. cruzi beta-gal in NIH3T3, GalScreen luminescence, 90 h. inhibition, % at 8.34 µM. 77,000 compounds, 5.9% hits;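 active = mean inhibition above about 93%, with at least 55% of replicates each passing it, limit read from the data, passing the limit was not always enough; inconclusive = only one of those two conditions holds; inactive = neither condition holds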
Pf Dd2 inh: P. falciparum Dd2 growth inhibition; SYBR Green, 72 h; active compounds read low; activity change, % at 10 µM; 94,000 compounds, 2.3% hits; AID 1159554; in the data active = activity change below about -80%; inconclusive = no clear call, values can overlap the other calls
C diff HTS: inhibitors of Clostridium difficile growth; Clostridium difficile clinical isolate growth, OD600, 24 h; active compounds read low; growth activity, negative = inhibition, % at 16 µg/mL (by protocol); 86,000 compounds, 0.25% hits; AID 1259249;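 active = mean growth activity at or below -80% and every replicate also at or below -80%; inconclusive = mean at or below -80% but some replicate above -80%; inactive = mean growth activity above -80%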;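 also: 0% = DMSO wells and -100% = levofloxacin 16 µg/mL wells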
T cruzi growth-2: inhibitors of T. cruzi proliferation. shares compounds with T cruzi growth-1. T. cruzi beta-gal in NIH3T3, GalScreen luminescence, 90 h. inhibition, % at 8.35 µM. 5,600 compounds, 72% hits. AID 651739;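 active = mean replicate inhibition above about 95% and at least 55% of replicates individually reaching it, limit read from the data; inconclusive = only one of the two criteria is met; inactive = neither criterion is met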
T cruzi growth-3: blocks T. cruzi growth in NIH3T3 host cells. shares compounds with T cruzi growth-1. T. cruzi beta-gal in NIH3T3, GalScreen luminescence, 90 h. inhibition, % at 2.09 µM. 5,600 compounds, 21% hits. AID 651740;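 active = mean inhibition above about 95%, with at least 55% of replicates also reaching it, limit read from the data; inconclusive = meets just one of the two conditions; inactive = meets neither condition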;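 also: plate controls were neutral control median for no effect and positive control median for full effect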
3T3 cytotox: kills mouse NIH/3T3 fibroblasts; cytotoxicity (signal decrease), % at 8.35 µM; NIH/3T3 viability, CellTiter-Glo ATP luminescence, 90 h; shares compounds with T cruzi growth-1; 5,600 compounds, 14% hits;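 active = mean signal decrease across replicates above about 35% based on untreated-well scatter, with enough replicates individually passing, limit read from the data; inconclusive = no rule stated though some were filed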;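 also: 0% = median of neutral control wells and 100% = median of positive control wells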
3T3 cytotox 2: cytotoxicity in mouse NIH/3T3 fibroblasts | shares compounds with T cruzi growth-1 | NIH/3T3 viability, CellTiter-Glo ATP luminescence, 90 h | inhibition, % at 24.9 µM | 5,600 compounds, 56% hits;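 active = mean loss of cell viability signal at or above a set limit, and enough replicates individually reaching it; inconclusive = meets only the mean limit or only the replicate share; inactive = meets neither condition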;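 also: 0% = median of neutral control wells and 100% = median of positive control wells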
The depositor's hits bear a star. A selection: hits, their analogues and other compounds. The true share with any hit is near 6.8%.

How did COc1ccc(C#Cc2cnc3c(c2)C(=O)N([C@@H](C)CO)C[C@@H](C)[C@@H](CN(C)C(=O)Nc2cccc(OC)c2)O3)cc1 do in these assays?
T cruzi growth-1: inconclusive; Pf Dd2 inh: -43; C diff HTS: 16; T cruzi growth-2: 109*; T cruzi growth-3: 73; 3T3 cytotox: 5; 3T3 cytotox 2: 14

Results for COCC(=O)N1[C@H](CO)[C@H]2c3ccccc3N(C(=O)c3ccccc3)C[C@H]21 ?
T cruzi growth-1: 0; Pf Dd2 inh: 3; C diff HTS: 5

How did CC(C)CC#Cc1ccc([C@@H]2[C@@H](CO)N3CCCCN(C(=O)NC4CCCC4)C[C@@H]23)cc1 do in these assays?
T cruzi growth-1: 102*; Pf Dd2 inh: -11; C diff HTS: 18; T cruzi growth-2: 101*; T cruzi growth-3: 64; 3T3 cytotox: 20; 3T3 cytotox 2: 107*

How did C[C@@H]1CN([C@H](C)CO)C(=O)c2cc(NC(=O)Nc3ccc(C(F)(F)F)cc3)ccc2O[C@@H](C)CCCCO[C@H]1CN(C)Cc1ccc2c(c1)OCO2 do in these assays?
T cruzi growth-1: inconclusive; Pf Dd2 inh: -57; C diff HTS: -100*; T cruzi growth-2: inconclusive; T cruzi growth-3: 103*; 3T3 cytotox: 22; 3T3 cytotox 2: 104*

Results for CC(C)(C)[S@](=O)N1Cc2cc(C(=O)NCc3ccc4c(c3)OCO4)nc(-c3cccc(-c4cccnc4)c3)c2[C@@H]1CCO ?
T cruzi growth-1: 95; Pf Dd2 inh: -56

Results for OC[C@@H]1[C@@H](c2ccc(-c3ccc(F)cc3)cc2)[C@@H]2CN(CCC(F)(F)F)CCCCN12 ?
T cruzi growth-1: 48; Pf Dd2 inh: -29; C diff HTS: 25

How did C[C@H](CO)N1C[C@H](C)[C@H](CN(C)CC2CC2)Oc2c(NC(=O)Nc3ccccc3)cccc2C1=O do in these assays?
Pf Dd2 inh: 8; C diff HTS: 1

How did COc1ccccc1C#Cc1ccc2c(c1)O[C@H](CN(C)Cc1ccncc1)[C@@H](C)CN([C@H](C)CO)S2(=O)=O do in these assays?
T cruzi growth-1: 123*; Pf Dd2 inh: -60; C diff HTS: -4; T cruzi growth-2: 97*; T cruzi growth-3: 102*; 3T3 cytotox: 11; 3T3 cytotox 2: 71*

What do the screens show for `CC(C)NC(=O)N1[C@@H](CO)[C@@H](c2ccccc2)C12CN(Cc1ccc(Cl)cc1)C2`?
Pf Dd2 inh: -69; C diff HTS: 0

How did COc1ccc2c3c(n(C)c2c1)[C@@H](CO)N(Cc1cccc(Cl)c1)CC31CCN(C(C)=O)CC1 do in these assays?
Pf Dd2 inh: -38; C diff HTS: -1

How did C[C@@H]1CN([C@H](C)CO)S(=O)(=O)c2ccc(-c3ccc(F)cc3)cc2O[C@H]1CN(C)Cc1cccc(F)c1 do in these assays?
T cruzi growth-1: 61; Pf Dd2 inh: -13; C diff HTS: 53

What do the screens show for `CO[C@H](CN(C)C(=O)Nc1ccc(Cl)cc1)[C@H](C)CN(Cc1ccccc1Cl)[C@H](C)CO`?
T cruzi growth-1: 109*; Pf Dd2 inh: -51; T cruzi growth-2: 109*; T cruzi growth-3: 63; 3T3 cytotox: inconclusive; 3T3 cytotox 2: 60*

What do the screens show for `C[C@@H]1CCCCO[C@H](CN(C)S(=O)(=O)c2ccc(Cl)cc2)[C@H](C)CN([C@H](C)CO)C(=O)c2cc(NS(=O)(=O)c3ccc(Cl)cc3)ccc2O1`?
T cruzi growth-1: 108*; Pf Dd2 inh: -66; C diff HTS: 4; T cruzi growth-2: 101*; T cruzi growth-3: 116*; 3T3 cytotox: 10; 3T3 cytotox 2: -15

Results for O=C(CN1CCOCC1)NCC[C@H]1CC[C@H](NC(=O)Cc2ccccn2)[C@@H](CO)O1 ?
T cruzi growth-1: 40; Pf Dd2 inh: 15

How did C[C@@H](O)C#Cc1ccc([C@H]2[C@@H](CO)N3CCCCN(S(=O)(=O)Cc4ccccc4)C[C@@H]23)cc1 do in these assays?
T cruzi growth-1: 58; Pf Dd2 inh: -61; C diff HTS: 3

What do the screens show for `Cc1cccc(-c2ccc([C@H]3[C@H]4CN(C(=O)NC5CCCCC5)CC(=O)N4[C@H]3CO)cc2)c1`?
Pf Dd2 inh: 26; C diff HTS: 1

Results for CC(C)CC#Cc1ccc2c(c1)O[C@@H](CN(C)Cc1ccccc1)[C@H](C)CN([C@H](C)CO)S2(=O)=O ?
T cruzi growth-1: 9; Pf Dd2 inh: 16

How did C[C@@H]1CN([C@@H](C)CO)C(=O)c2cc(C3=CCCC3)cnc2O[C@@H]1CN(C)C(=O)Nc1ccc(F)cc1 do in these assays?
T cruzi growth-1: 61; Pf Dd2 inh: 12; C diff HTS: 18

Results for COc1cccc(-c2ccc3c(c2)O[C@@H](CN(C)Cc2cncnc2)[C@H](C)CN([C@H](C)CO)S3(=O)=O)c1 ?
T cruzi growth-1: inconclusive; Pf Dd2 inh: -19; C diff HTS: -3; T cruzi growth-2: inconclusive; T cruzi growth-3: 64; 3T3 cytotox: 39*; 3T3 cytotox 2: 72*

How did C[C@H](CO)N1C[C@H](C)[C@@H](CN(C)C(=O)Nc2ccc(C(F)(F)F)cc2)Oc2c(NC(=O)c3ccc(-c4nccs4)cc3)cccc2C1=O do in these assays?
T cruzi growth-1: 71; Pf Dd2 inh: 12

Results for CC(C)NC(=O)N(C)C[C@H]1Oc2cc(-c3ccncc3)ccc2S(=O)(=O)N([C@H](C)CO)C[C@H]1C ?
T cruzi growth-1: 109*; Pf Dd2 inh: 0; C diff HTS: 0; T cruzi growth-2: 68; T cruzi growth-3: 28; 3T3 cytotox: 4; 3T3 cytotox 2: 32*

What do the screens show for `CCNC(=O)C[C@@H]1CC[C@@H]2[C@H](COc3ccc(NC(=O)Nc4c(C)noc4C)cc3C(=O)N2C)O1`?
T cruzi growth-1: -22; Pf Dd2 inh: 10; C diff HTS: 1

Results for CN1c2ccc(-c3ccccc3)cc2[C@@H]2[C@@H](CCN2C(=O)c2ccccn2)[C@H]1CO ?
T cruzi growth-1: 105*; Pf Dd2 inh: 13; C diff HTS: 54; T cruzi growth-2: 102*; T cruzi growth-3: 43; 3T3 cytotox: 13; 3T3 cytotox 2: 21

Assay outcomes as filed in PubChem.
